Data taken from PubChem BioAssay AID1117319 (Southern Research Institute, 2015).
Values joined by “and” are separate entries in the source; they are usually repeats but may differ in a detail not shown here. Identical values can stand only once. The whole screen tested about 260,000 compounds, of which about 1,500 (0.58%) were called active. Roughly 5% stayed inconclusive and do not appear here. A selection follows. Measured potencies and affinities stand elsewhere. Values without a mark were called inactive.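 How the source made its calls: active means inhibition above a set limit at one or more doses, reproduced on every date tested; inconclusive means results disagree between test dates, or hit never tested in dose response; inactive means the rest.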

Target: Virion infectivity factor (Human immunodeficiency virus type 1 group M subtype B (isolate BH10)) + Virion infectivity factor (Human immunodeficiency virus type 1 group M subtype B (isolate BRU/LAI)) + Virion infectivity factor (Human immunodeficiency virus type 1 group M subtype B (isolate PCV12)) + Virion infectivity factor (Human immunodeficiency virus type 1 group M subtype B (isolate HXB2)) + DNA dC->dU-editing enzyme APOBEC-3G (Homo sapiens) (UniProt P69720+P69721+P69722+P69723+Q9HC16)
Assay: inhibitors of Vif binding to APOBEC3G peptide, primary screen, biochemical, TR-FRET, GST-Vif 1-94, biotin-A3G peptide, dose response retest (AID 1117319);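 further: Vif residues 1-94 fused to GST binding biotinylated APOBEC3G peptide 110-148; 0% = full assay without inhibitor and 100% = GST in place of GST-Vif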
Settings: hits give high values

Structure (SMILES)	inhibition
CCc1ccc(OCc2nnc(SCc3ccc(C(=O)O)cc3)o2)cc1	-1.45%
O=C(O)c1ccc(CSc2nnc(COc3ccccc3)o2)cc1	-5.6%
CSCCC(NC(=O)c1ccccc1Cl)C(=O)N1CCN(c2ccccn2)CC1 (stereo unspecified)	-6.33%
COc1ccc(-c2noc(CCC(=O)N3CCN(c4cccc(C(F)(F)F)c4)CC3)n2)cc1	22.9% and -0.11%
CC(C)N(Cc1ccccc1)C(=O)COC(=O)C1CCN(c2ccc(C(F)(F)F)cn2)CC1	-3.12%
Oc1ccc2ccccc2c1Br	0.97%
O=C1C(=O)c2c(ccc3ccccc23)-c2ccccc21	-6.35%
CCCCCCCCC#Cc1nc(C)ccc1OC	-3.1%
CCOC(=O)N1C2=NC(C(=O)OC)=C(C(=O)OC)[C@@H]3Nc4ccccc4[C@]23C[C@H]1C(=O)OC	4.32%
C[C@H]1CN([C@@H](C)CO)C(=O)CCCn2nncc2CO[C@@H]1CN(C)C(=O)NC1CCCCC1	1.5%
O=C(O)c1ccccc1C(=O)Nc1ccc(-n2nccc2C(F)(F)F)cc1	-1.72%
O=C(CNc1ccc(F)cc1)N/N=C1\CCCc2ccccc21	-0.54%
COC(=O)CSc1nc(N)nc(C)c1Cl	-8.89%
CC1=C(C(=O)N2CCOCC2)C(c2ccc(O)cc2)NC(=S)N1 (stereo unspecified)	17.4%
c1ccc2c3c(cc(N4CCOCC4)c2c1)OC1(N2CCOCC2)CCCCC1O3 (stereo unspecified)	-2.4%
COc1cc(OC)cc(C(=O)N[C@H](C(=O)Nc2cc(C)cc(C)c2)C(C)C)c1	-1.59%
COc1ccc(OC)c2[nH]c(=O)c(CCNC(=O)C(=O)c3c(C)[nH]c4ccccc34)cc12	2.37%
CC[n+]1cccc(-c2nc3ccccc3s2)c1	5.45%
COC(=O)CSc1nnc(CNC(=O)c2cccc(C)c2)n1-c1ccccc1OC	6.5%
CCOC(=O)CSc1nnc(CNC(=O)Cc2ccccc2)n1-c1ccccc1OC	-6.46%
Cc1ccc(CNC(=O)C2CC2c2ccccc2)cc1 (stereo unspecified)	-6.49%
CN(CC(=O)Nc1c(Cl)cccc1Cl)C(=O)Cc1ccsc1	-2.32%
Cc1cc(NC(=O)C2CC(c3ccc(F)cc3)=NO2)no1 (stereo unspecified)	0.56%
CCc1cc2cccc(C)c2nc1SCC(=O)Nc1nonc1C	32.8%
COc1ccccc1CN(Cc1ccco1)S(=O)(=O)c1ccc(-n2cnnn2)c(OC)c1	0.86%
COc1cc(S(=O)(=O)N(Cc2ccccn2)Cc2ccco2)ccc1-n1cnnn1	-2.53%
